Experimental data: PMC5540273 (PLoS ONE, 2017)

system: CDK5; details: concentration: 1 μM, replicates: in singlicate; n = 1
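Further: KINOMEscan kinase panel screen.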

Q: How did the “%Inh” value turn out when `COC(=O)c1c(-c2ccccc2)c2cc(C)ccc2c(=O)n1Cc1ccccc1` was run?
A: 0%

Q: For `CCc1ccc(-c2ccc3c(c2)-c2nn(C)cc2S(=O)(=O)N3C)cc1`, which “%Inh” value is on record?
A: 12%

Q: With `O=C(Nc1ccc2c(c1)OCO2)NC1CCN(c2ccnc(NCc3ccc(F)cc3)n2)CC1` [GSK1379859] as the compound, how does the “%Inh” value read?
A: 0%

Q: How did the “%Inh” value turn out when `Cc1nnc(-c2ccc(C)c(-c3ccc(C(=O)O)cc3)c2)o1` [GW608005] was run?
A: 0%

Q: `CCCNC(=O)Nc1ccc(Oc2ncnc3ccn(C)c23)cc1` was tested. Which “%Inh” value did it give?
A: 19%

Q: With `CCC(=O)c1c(-c2ccccc2)c2cc(Cl)ccc2c(=O)n1Cc1cc(C(=O)NC2CC2)n(C)n1` as the compound, how does the “%Inh” value read?
A: 0%

Q: With `COc1ccc(CNC(=O)NC2CCN(c3ccnc(Nc4ccc(F)cc4)n3)C2)cc1` (centres unmarked) [GSK1379706] as the compound, how does the “%Inh” value read?
A: 0%

Q: Which “%Inh” value does the source give for `CCC(=O)c1c(-c2ccccc2)c2cc(Cl)ccc2c(=O)n1Cc1cc(S(C)(=O)=O)n(CC(F)F)n1` here?
A: 0%

Q: `COc1cccc(C2=C(Nc3cccc(C(=O)O)c3)C(=O)NC2=O)c1` [SB-390770] was tested. Which “%Inh” value did it give?
A: 0%

Q: Which “%Inh” value does the source give for `COc1cc(OC)cc(-c2cc3cnc(N)nc3nc2NC(=O)NC(C)(C)C)c1` here?
A: 0%

Q: Which “%Inh” value does the source give for `Nc1ncnc2c1ncn2-c1cccc(F)c1` [SKF-97560] here?
A: 0%

Q: `CN1C(=O)C(Nc2ccccc2)=C(c2ccccc2)C1=O` [SB-300079] was tested. Which “%Inh” value did it give?
A: 5%

Q: How did the “%Inh” value turn out when `COc1cc2nccc(Nc3cccc(Oc4ccccc4)c3)c2cc1OC.Cl` [GW284543] was run?
A: 0%

Q: Which “%Inh” value does the source give for `COc1ccc(-c2coc3ccc(-c4nnc(SCc5cccc(C#N)c5)o4)cc23)cc1` here?
A: 18%

Q: With `Cc1ccccc1COc1cc(-n2cnc3cc(Cl)ccc32)sc1C(N)=O` [GW813349] as the compound, how does the “%Inh” value read?
A: 0%

Q: `Nc1ncnc2c1ncn2-c1cccc2ccccc12` [SKF-97184] was tested. Which “%Inh” value did it give?
A: 0%

Q: For `COc1cc2nccc(Nc3ccc(OCc4ccc(NC(C)=O)cc4)cc3)c2cc1OC.Cl` [GW440135], which “%Inh” value is on record?
A: 0%

Q: How did the “%Inh” value turn out when `O=C(Nc1n[nH]c2cc(-c3ccccc3F)ccc12)C1CC1` [SB-733371] was run?
A: 0%

Q: Which “%Inh” value does the source give for `O=C(NCc1cccs1)c1cc(C(=O)c2c(Cl)cccc2Cl)c[nH]1` [GW823670] here?
A: 0%

Q: With `COc1ccc(Nc2nccc(N3CCC(NS(=O)(=O)c4ccc(NC(C)=O)cc4)C3)n2)cc1` (centres unmarked) [GSK1379729] as the compound, how does the “%Inh” value read?
A: 12%

Q: Which “%Inh” value does the source give for `COC(=O)c1c(-c2ccccc2)c2cc(Br)ccc2c(=O)n1Cc1ccc(S(C)(=O)=O)cc1` here?
A: 15%

Q: Which “%Inh” value does the source give for `COc1ccc(-c2cc3c(C)nc(N)nc3n([C@H]3CC[C@H](O)CC3)c2=O)cn1` here?
A: 0%

Q: Which “%Inh” value does the source give for `Nc1n[nH]c2nnc(-c3ccccc3)c(-c3ccccc3)c12` [GW554060] here?
A: 0%

Q: With `CCS(=O)(=O)c1ccc(OC)c(Nc2ncc(-c3ccc(F)cc3)o2)c1.Cl` [GW591947] as the compound, how does the “%Inh” value read?
A: 0%

Q: `Nc1n[nH]c2ncc(-c3ccccc3)cc12` [SB-517081] was tested. Which “%Inh” value did it give?
A: 0%

Q: How did the “%Inh” value turn out when `OCCCNc1nccc(-c2c(-c3cccc(C(F)(F)F)c3)nn3cc(C(F)(F)F)ccc23)n1` [GW630813] was run?
A: 0%

Q: How did the “%Inh” value turn out when `CCc1nc(-c2cccc(C)c2)c(-c2ccncc2)s1` was run?
A: 3%

Q: With `CCC(=O)c1c(-c2ccccc2)c2cc(Cl)ccc2c(=O)n1Cc1cc(S(C)(=O)=O)n(CCC(C)(C)O)n1` as the compound, how does the “%Inh” value read?
A: 10%

Q: Which “%Inh” value does the source give for `Cc1ccc(Oc2ccc(Nc3ncnc4cc[nH]c34)cc2C)cn1` here?
A: 9%

Q: How did the “%Inh” value turn out when `Nc1nccc2scc(-c3ccc4c(c3)CCN4C(=O)Cc3ccccc3)c12` [GSK2576924] was run?
A: 0%

Q: With `Cc1cccc(-c2nc(Nc3ccc4c(cnn4C)c3)c3ccccc3n2)n1` [GW876731] as the compound, how does the “%Inh” value read?
A: 0%

Q: Which “%Inh” value does the source give for `COC(=O)c1c(-c2ccccc2)c2cc(Br)ccc2c(=O)n1Cc1ccc(NC(=O)CCC(=O)O)cc1` here?
A: 0%

Q: `COc1ccc(-c2cc3c(C)nc(N)nc3n([C@H]3CC[C@H](OCCO)CC3)c2=O)cn1` was tested. Which “%Inh” value did it give?
A: 19%

Q: How did the “%Inh” value turn out when `O=C(Nc1n[nH]c2nc(-c3ccccc3)c(Br)cc12)C1CC1` [SB-708998] was run?
A: 10%

Q: With `COc1cc2ncn(-c3cc(OCCCc4ccccc4)c(C(N)=O)s3)c2cc1OC` [GSK205189] as the compound, how does the “%Inh” value read?
A: 0%

Q: Which “%Inh” value does the source give for `COc1cc(Nc2ccnc3ccc(C(F)(F)F)cc23)cc(OC)c1OC` [GW577382] here?
A: 0%

Q: With `Cc1ccc(-c2ccc3c(ccc4sc5c(c43)NC[C@@H](C)N=C5N(C)C)n2)cn1` as the compound, how does the “%Inh” value read?
A: 0%

system: CDK7; details: concentration: 1 μM, replicates: in singlicate; n = 1

Q: How did the “%Inh” value turn out when `COC(=O)c1c(-c2ccccc2)c2cc(C)ccc2c(=O)n1Cc1ccccc1` was run?
A: 0%

Q: How did the “%Inh” value turn out when `CCc1ccc(-c2ccc3c(c2)-c2nn(C)cc2S(=O)(=O)N3C)cc1` was run?
A: 0%

Q: How did the “%Inh” value turn out when `O=C(Nc1ccc2c(c1)OCO2)NC1CCN(c2ccnc(NCc3ccc(F)cc3)n2)CC1` [GSK1379859] was run?
A: 0%

Q: How did the “%Inh” value turn out when `Cc1nnc(-c2ccc(C)c(-c3ccc(C(=O)O)cc3)c2)o1` [GW608005] was run?
A: 0%

Q: `CCCNC(=O)Nc1ccc(Oc2ncnc3ccn(C)c23)cc1` was tested. Which “%Inh” value did it give?
A: 0%

Q: With `CCC(=O)c1c(-c2ccccc2)c2cc(Cl)ccc2c(=O)n1Cc1cc(C(=O)NC2CC2)n(C)n1` as the compound, how does the “%Inh” value read?
A: 12%

Q: Which “%Inh” value does the source give for `COc1ccc(CNC(=O)NC2CCN(c3ccnc(Nc4ccc(F)cc4)n3)C2)cc1` (centres unmarked) [GSK1379706] here?
A: 4%

Q: For `CCC(=O)c1c(-c2ccccc2)c2cc(Cl)ccc2c(=O)n1Cc1cc(S(C)(=O)=O)n(CC(F)F)n1`, which “%Inh” value is on record?
A: 0%

Q: With `COc1cccc(C2=C(Nc3cccc(C(=O)O)c3)C(=O)NC2=O)c1` [SB-390770] as the compound, how does the “%Inh” value read?
A: 0%

Q: `COc1cc(OC)cc(-c2cc3cnc(N)nc3nc2NC(=O)NC(C)(C)C)c1` was tested. Which “%Inh” value did it give?
A: 31%

Q: Which “%Inh” value does the source give for `Nc1ncnc2c1ncn2-c1cccc(F)c1` [SKF-97560] here?
A: 0%

Q: With `CN1C(=O)C(Nc2ccccc2)=C(c2ccccc2)C1=O` [SB-300079] as the compound, how does the “%Inh” value read?
A: 6%

Q: With `COc1cc2nccc(Nc3cccc(Oc4ccccc4)c3)c2cc1OC.Cl` [GW284543] as the compound, how does the “%Inh” value read?
A: 0%

Q: How did the “%Inh” value turn out when `COc1ccc(-c2coc3ccc(-c4nnc(SCc5cccc(C#N)c5)o4)cc23)cc1` was run?
A: 9%

Q: How did the “%Inh” value turn out when `Cc1ccccc1COc1cc(-n2cnc3cc(Cl)ccc32)sc1C(N)=O` [GW813349] was run?
A: 0%

Q: How did the “%Inh” value turn out when `Nc1ncnc2c1ncn2-c1cccc2ccccc12` [SKF-97184] was run?
A: 22%

Q: `COc1cc2nccc(Nc3ccc(OCc4ccc(NC(C)=O)cc4)cc3)c2cc1OC.Cl` [GW440135] was tested. Which “%Inh” value did it give?
A: 0%

Q: Which “%Inh” value does the source give for `O=C(Nc1n[nH]c2cc(-c3ccccc3F)ccc12)C1CC1` [SB-733371] here?
A: 0%

Q: With `O=C(NCc1cccs1)c1cc(C(=O)c2c(Cl)cccc2Cl)c[nH]1` [GW823670] as the compound, how does the “%Inh” value read?
A: 0%

Q: How did the “%Inh” value turn out when `COc1ccc(Nc2nccc(N3CCC(NS(=O)(=O)c4ccc(NC(C)=O)cc4)C3)n2)cc1` (centres unmarked) [GSK1379729] was run?
A: 0%

Q: How did the “%Inh” value turn out when `COC(=O)c1c(-c2ccccc2)c2cc(Br)ccc2c(=O)n1Cc1ccc(S(C)(=O)=O)cc1` was run?
A: 29%

Q: With `COc1ccc(-c2cc3c(C)nc(N)nc3n([C@H]3CC[C@H](O)CC3)c2=O)cn1` as the compound, how does the “%Inh” value read?
A: 7%

Q: Which “%Inh” value does the source give for `Nc1n[nH]c2nnc(-c3ccccc3)c(-c3ccccc3)c12` [GW554060] here?
A: 0%

Q: How did the “%Inh” value turn out when `CCS(=O)(=O)c1ccc(OC)c(Nc2ncc(-c3ccc(F)cc3)o2)c1.Cl` [GW591947] was run?
A: 0%

Q: Which “%Inh” value does the source give for `Nc1n[nH]c2ncc(-c3ccccc3)cc12` [SB-517081] here?
A: 0%

Q: For `OCCCNc1nccc(-c2c(-c3cccc(C(F)(F)F)c3)nn3cc(C(F)(F)F)ccc23)n1` [GW630813], which “%Inh” value is on record?
A: 0%

Q: Which “%Inh” value does the source give for `CCc1nc(-c2cccc(C)c2)c(-c2ccncc2)s1` here?
A: 0%

Q: `CCC(=O)c1c(-c2ccccc2)c2cc(Cl)ccc2c(=O)n1Cc1cc(S(C)(=O)=O)n(CCC(C)(C)O)n1` was tested. Which “%Inh” value did it give?
A: 38%

Q: How did the “%Inh” value turn out when `Cc1ccc(Oc2ccc(Nc3ncnc4cc[nH]c34)cc2C)cn1` was run?
A: 40%

Q: For `Nc1nccc2scc(-c3ccc4c(c3)CCN4C(=O)Cc3ccccc3)c12` [GSK2576924], which “%Inh” value is on record?
A: 7%

Q: Which “%Inh” value does the source give for `Cc1cccc(-c2nc(Nc3ccc4c(cnn4C)c3)c3ccccc3n2)n1` [GW876731] here?
A: 11%

Q: With `COC(=O)c1c(-c2ccccc2)c2cc(Br)ccc2c(=O)n1Cc1ccc(NC(=O)CCC(=O)O)cc1` as the compound, how does the “%Inh” value read?
A: 5%

Q: With `COc1ccc(-c2cc3c(C)nc(N)nc3n([C@H]3CC[C@H](OCCO)CC3)c2=O)cn1` as the compound, how does the “%Inh” value read?
A: 14%

Q: For `O=C(Nc1n[nH]c2nc(-c3ccccc3)c(Br)cc12)C1CC1` [SB-708998], which “%Inh” value is on record?
A: 1%

Q: How did the “%Inh” value turn out when `COc1cc2ncn(-c3cc(OCCCc4ccccc4)c(C(N)=O)s3)c2cc1OC` [GSK205189] was run?
A: 0%

Q: `COc1cc(Nc2ccnc3ccc(C(F)(F)F)cc23)cc(OC)c1OC` [GW577382] was tested. Which “%Inh” value did it give?
A: 1%

Q: How did the “%Inh” value turn out when `Cc1ccc(-c2ccc3c(ccc4sc5c(c43)NC[C@@H](C)N=C5N(C)C)n2)cn1` was run?
A: 6%
